Records with an inconclusive call do not appear. The source made the active and inactive calls. The calls were made as follows: active = hit-call score of the fitted dose curve at least 0.9, where 1 is the maximum; inconclusive = response in the unintended direction; inactive = score below 0.9.
Molecular target: human Vitamin D Receptor (VDR), VDR (gene 7421) (UniProt P11473)
Assay: ATG_VDR_TRANS: Attagene TRANS-FACTORIAL HepG2 Assay for human Vitamin D Receptor (VDR) (AID 2283022)
Procedure, shortened: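 HepG2 cells were transiently transfected with multiple GAL4-UAS reporter units, so signal reflects exogenous chimeric receptor-Gal4 activity. After 24 h compound exposure, reporter mRNA was measured by RT-PCR, fluorescent labelling and capillary electrophoresis, fitted for gain of signal versus DMSO.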

Sequence of human Vitamin D Receptor (VDR), VDR (gene 7421) (P11473 whole entry, looked up): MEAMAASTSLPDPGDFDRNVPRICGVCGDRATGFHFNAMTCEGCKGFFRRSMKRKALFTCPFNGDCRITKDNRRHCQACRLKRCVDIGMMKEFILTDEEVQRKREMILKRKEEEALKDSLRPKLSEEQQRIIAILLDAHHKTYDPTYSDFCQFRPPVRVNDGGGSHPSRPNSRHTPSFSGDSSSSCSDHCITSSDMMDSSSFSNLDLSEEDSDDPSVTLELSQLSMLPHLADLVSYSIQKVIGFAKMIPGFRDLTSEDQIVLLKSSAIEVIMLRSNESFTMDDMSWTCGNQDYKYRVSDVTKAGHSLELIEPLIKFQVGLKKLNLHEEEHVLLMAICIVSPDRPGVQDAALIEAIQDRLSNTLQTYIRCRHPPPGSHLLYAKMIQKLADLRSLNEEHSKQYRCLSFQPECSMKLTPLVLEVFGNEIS

SMILES	outcome
CCCCCCCCOC(C)=O	inactive
C=CCOC(=O)/C=C\C(=O)OCC=C	inactive
CCC(CC)CO	inactive
CC(C)N(c1ccccc1)C(C)C	inactive
CCCCCCOc1ccc(O)cc1	inactive
OCC=Cc1ccccc1	inactive
CC1=C(C=O)C(C)(C)CCC1	inactive
CC1(C)CC(=O)CC(C)(C)N1	inactive
CCCCN(CCCC)CCCCCCN(CCCC)CCCC	inactive
C=CC(C)CCCC(C)(C)O (stereo not drawn)	inactive
Cc1cccc(C)c1	inactive
O=C1OCc2ccccc21	inactive
O=[N+]([O-])c1cc(N(CCO)CCO)ccc1NCCO	inactive
Cc1cc(N)n(-c2ccccc2)n1	inactive
CC(C)(C)c1ccc(S)cc1	inactive
NS(=O)(=O)c1cc(C(=O)O)c(NCc2ccco2)cc1Cl	inactive
CC(=O)c1ccc(O)cc1	inactive
CN1CCc2cccc3c2[C@H]1Cc1ccc(O)c(O)c1-3	inactive
CCCCCC(=O)O[C@]1(C(C)=O)CC[C@H]2[C@@H]3CCC4=CC(=O)CC[C@]4(C)[C@H]3CC[C@@]21C	inactive

SMILES	outcome
C=C(C)C(=O)OCCC(C)OC(=O)C(=C)C (stereo not drawn)	inactive
CC1=CC(O)CC(C)(C)C1 (stereo not drawn)	inactive
CN(C)C(=O)Nc1ccccc1	inactive
O=Cc1ccccc1O	inactive
CCC(C)(CCCC(C)C)OC(C)=O (stereo not drawn)	inactive
CCOC(=O)CC(C)C	inactive
S=c1[nH][nH]c(=S)s1	inactive
CN(C)CCC=C1c2ccccc2CCc2ccccc21	inactive
Cc1ccccc1S	inactive
Cc1ccncc1	inactive
CCNC(=S)NCC	inactive
OC[C@@H](O)[C@H](O)[C@@H](O)[C@@H](O)CO	inactive
CC/C=C\CCOC(=O)C(C)C	inactive
CCc1cccc(O)c1	inactive
CCCCC/C=C\C=C\C(=O)OCC	inactive
CCCCCCCCCCOC(=O)c1ccccc1C(=O)OCCCCCCCC	inactive
C=CC(C)(CCC=C(C)C)OC(=O)CC (stereo not drawn)	inactive
CCO[Si](CC)(OCC)OCC	inactive
CCCCCCCC(=O)N(C)C	inactive

— PubChem BioAssay (EPA / NIEHS)
